Assay results reported in ChEMBL document CHEMBL3988442, “University of Dundee, Small-Polar-MMV Screening Library” (2021).
Among all 48,000 compounds or so, about 13,000 (27%) showed an effect of 50% or more. Some of the results follow.

System: Wolbachia pipientis
Test: Anti-Wolbachia Cell-Based Screen
Assay type: functional
Parameters: scale not given: in the data most compounds retested in dose-response had high values
Conditions: 5 µM

Structure (SMILES) | Percent Effect [%]
c1cn2c(n1)CO[C@@H](CNCc1ccc3c(c1)OCO3)C2 | -4.812
Cc1ccc(CN2CCCn3c(nc(Cn4cncn4)cc3=O)C2)s1 | -3.936
Clc1ccc(NCc2nnc(C3CC3)o2)cc1Cl | -1.785
CC(C)(CNCc1ccc(OCc2cscn2)cc1)C(N)=O.Cl | 0.3922
Cc1nc[nH]c1CN(C)CC1CCCN(CCc2ccc(Cl)cc2)C1 (stereo not given) | -5.725
CCOC(C)c1noc(CN(C)C(=O)c2cc3ccccn3c2)n1 (stereo not given) | 5.368
CC(C)c1noc(CN2CCN(C(=O)c3cccc(F)c3)CC2)n1 | 101.9
COc1ccc(OCCCN2CCOC(Cn3cccn3)C2)cc1 (stereo not given) | 1.876
Cc1ccccc1Cc1nc(CSc2nnc(N)n2C)no1 | 3.092
Cn1c(SCC(O)COCc2ccc(Cl)cc2)nnc1C1CC1 (stereo not given) | -3.183
Cc1cc(C(=O)N2CCN(Cc3ccco3)C(CCO)C2)cc(=O)[nH]1 (stereo not given) | -4.439
Cc1ccc(NC(=O)c2nc3c(s2)CCCN3C(C)C)cn1 | 4.841
COCC(=O)N1Cc2ccnn2CC(COCCN(C)C)C1.O=C(O)C(F)(F)F.O=C(O)C(F)(F)F (stereo not given) | -12.14
Cc1cn2c(n1)CCC(NC(=O)Cn1cncn1)C2 (stereo not given) | 119.2
CCOc1ccc(Cl)c(C(=O)NCc2ccc(C(=O)NC)cc2)n1 | -13.09
CNC(=O)Cn1nc(C(C)C)c2cnn(C(C)(C)C)c2c1=O | -6.377
Cc1cc(C)c2c(N3CCC(C(=O)N4CCOCC4)CC3)ncnc2n1 | 125.4
Cc1cnn(CCNc2ncnc3c2CCN(CC2CCOC2)CC3)c1 (stereo not given) | 11.29
COCC1CC2(CCN(C(=O)c3cc(C)oc3C)CC2)CN1C(C)C.O=C(O)C(F)(F)F (stereo not given) | 17.98
Cc1nn(C)c2c(N(C)Cc3ccco3)nc(C3CC3)nc12 | 91.93
O=C(CN1C(=O)CCC1=O)NCc1nn(C2CCCC2)c2c1CCCC2 | -9.274
Cc1csc(N2CCCN(C(=O)c3ccsc3)CC2)n1 | 30.07
CC(C)c1cc(C(=O)N[C@H]2CN(C3CCOCC3)C[C@@H]2C2CC2)no1 | -8.943
Cc1cnn(C2CCCN(C(=O)CCc3cscn3)C2)c1 (stereo not given) | 115.3
COC(=O)Cn1c(=O)nc2n1C(=O)N(c1ccccc1)C2 | -2.891
Nc1ncc2c(n1)CN(C1CCCC1)C2=O | -0.5678
Cc1nc(C)n(CC2CCCN(Cc3nc(C)c(C)o3)C2)n1 (stereo not given) | 2.327
Cc1ccccc1C(=O)N1C[C@@H](O)[C@H](N2CCOCC2)C1 | 137.5
Cc1nn(C)c(N2CCOCC2)c1CNC(C)c1cccnc1 (stereo not given) | -5.13
Cc1nnc(NC(=O)NCc2ccc(OC3CCCC3)nc2)s1 | 94.72
